Screening data as filed in PubChem.
B2AR arrestin ag – qHTS assay of beta-arrestin-biased ligands of beta2-adrenergic receptor: NCGC Sytravon Library Screen. Beta-2 adrenergic receptor (Homo sapiens), P07550. HTLA Tango cells, beta-arrestin recruitment, luciferase luminescence, 18 h. Potency, µM (titrated, usually from 46.1 µM), most hits filed as activators. 44,000 tested, under 10 active. AID 1347077, 2019;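 note: potency is the fitted concentration of half-maximal effect; 0% = DMSO and full agonism = EC100 isoproterenol or metaproterenol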
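First, Tango cells carrying beta2-AR and beta-arrestin fusions received compound up to 46 microM. After 18 hr at 37 degrees C, luciferase substrate was added for 15 minutes, then luminescence gave %Activity for curve fitting.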
GPR32 ag – qHTS for Agonists of Human Resolvin D1 Receptor DRV1; Probable G-protein coupled receptor 32 (Homo sapiens), O75388; CHO-K1 GPR32 beta-arrestin PathHunter luminescence, 90 min; zero percent set by DMSO-only wells; activation, % at 76.9 µM; actives 2.5% (n = 48,000); AID 1346428, 2018;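 active = activation of at least 60% and not above a set upper limit, about 1 call in 100 departs from these limits; inconclusive = activation of 40% to 60%, or above that upper limit; inactive = activation under 40%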; note: 0% is about no effect
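GPR32 activation in stably transfected CHO-K1 cells, detected as beta-arrestin recruitment by enzyme-fragment complementation. Compound exposure: 90 min, 37 °C.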
GALC G270D up – A Novel Cell-Based Assay to Identify Small Molecules for B -Galactocerebrosidase; P54803; 145M-Twi-hGALC-G270D cells (Twitcher mouse brain line with human GALC G270D), HMU-beta-Gal fluorescence, 48 h; Potency, µM (highest dose often 57.5 µM), actives largely listed as activators; actives 0.1% (n = 45,000); AID 1159614, 2016; note: potency is the fitted concentration of half-maximal effect; 0% is about no effect; nearly all actives have a fitted effect of over 65% in size
Target sequence (P54803 whole entry G286D): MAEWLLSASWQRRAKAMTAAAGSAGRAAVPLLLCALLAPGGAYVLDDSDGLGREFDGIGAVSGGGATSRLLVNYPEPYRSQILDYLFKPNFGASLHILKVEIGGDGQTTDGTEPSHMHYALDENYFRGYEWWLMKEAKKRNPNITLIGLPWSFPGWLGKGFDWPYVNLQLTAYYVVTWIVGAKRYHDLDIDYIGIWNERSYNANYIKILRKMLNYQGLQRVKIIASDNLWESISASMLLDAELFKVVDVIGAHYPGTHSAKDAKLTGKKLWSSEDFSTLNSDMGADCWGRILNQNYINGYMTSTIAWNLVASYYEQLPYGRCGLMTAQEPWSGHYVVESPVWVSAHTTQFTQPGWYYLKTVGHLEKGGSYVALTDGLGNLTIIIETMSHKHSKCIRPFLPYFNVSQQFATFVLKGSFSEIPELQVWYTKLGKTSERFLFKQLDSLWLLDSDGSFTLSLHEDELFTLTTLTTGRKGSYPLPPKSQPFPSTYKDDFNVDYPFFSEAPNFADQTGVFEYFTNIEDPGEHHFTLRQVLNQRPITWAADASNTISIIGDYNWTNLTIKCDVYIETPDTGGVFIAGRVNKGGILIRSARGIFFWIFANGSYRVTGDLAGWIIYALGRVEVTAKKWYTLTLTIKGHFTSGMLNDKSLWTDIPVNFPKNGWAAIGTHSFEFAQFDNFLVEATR
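Live 145M-Twi cells (Twitcher mouse brain-derived, GALC-null) stably expressing human GALC-G270D, with a wild-type GALC line, were compound-treated. Residual GALC activity was then read as fluorescence from 0.1 mM final HMU-β-gal at pH 5.2; higher signal means activation.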
FH mod – Identification of activators of human fumarate hydratase by quantitative high-throughput screening | actives 0.22% (n = 54,000) | AID 1347055, 2019 | FH coupled MDH/diaphorase resazurin fluorescence, 15 min | Fumarate hydratase, mitochondrial (Homo sapiens), P07954 | Potency, µM (doses to about 79.9 µM), for the others: top-dose activity change, negative = inhibition, most hits filed as inhibitors; note: potency is the fitted concentration of half-maximal effect; % is set by controls: 0 for no effect and ±100 for the full control effect; the screen sought activators but most active calls are inhibition curves; nearly all actives have a fitted effect of over 45% in size
Active calls of the source: *; i = inactive; ? = inconclusive; · = no result given; [ ] = dose if it differs, or a comment. A selection: hits, their analogues and other compounds. The true share with any hit is near 2.8%. Unless noted, calls come from the whole dose curve; as a rule, active = well fitted curve in the direction sought with a large enough effect; inconclusive = small, poorly fitted or top-dose-only effect, or another doubt; inactive = no such curve, though single readings can be large; an effect the other way counts as inactive or inconclusive.

SMILES	B2AR arrestin ag	GPR32 ag	GALC G270D up	FH mod
Cc1nc2cccnc2n1C1CCN(S(=O)(=O)c2ccc(Cl)cc2)CC1	i	48.7	·	·
CCCCCn1c(=O)[nH]c2cc(C(=O)N3CCN(c4cccc(C(F)(F)F)c4)CC3)ccc2c1=O	i	60.8*	i	-4.3%
CCC(C(=O)OCCN1CCOC(c2ccccc2)C1C)c1ccccc1 (stereo not drawn)	·	61.8*	i	-4.8%[53.3 µM]
Cc1ccc(NS(=O)(=O)c2ccc3c(c2)NC(=O)CCS3)cc1C	i	?	i	-18.1%
CC(=O)OC1CC2C3(C)CCC(OC(=O)CC(=O)O)C(C)(C)C3CCC2(C)C2(C)CCC(C3(C)CCC(=O)O3)C12 (stereo not drawn)	·	·	·	0.5%[53.3 µM]
CCc1ccccc1NS(=O)(=O)c1ccc2[nH]cc(C(=O)NC3CCCC3)c(=O)c2c1	i	106.5*	i	?
CC(=O)OC1C[C@]2(C)C(O)CC(C)=C[C@H](OC(=O)c3ccc(O)cc3)C2[C@]1(O)C(C)C (stereo partly drawn)	·	·	·	3.0%[53.3 µM]
CCOc1ccc2nc(C)cc(Nc3ccccc3OCC)c2c1	i	90.0*	i	-6.9%
Cc1cccc(OCC(=O)Nc2ccc3oc(-c4ccccc4F)nc3c2)c1	i	120.6*	i	3.0%
CCN(CCCNC(=O)CSc1cc(=O)n(C)c2ccccc12)c1ccccc1	i	-3.4	i	-27.0%
Cc1ccccc1-c1nc2cc(NC(=O)Cc3ccc(Cl)cc3)ccc2o1	i	118.0*	i	4.1%
COc1ccc(NC(=O)c2sc3nc4c(cc3c2N)CCCCCC4)cc1	i	73.8*	i	-26.5%
Cc1c(-c2cccc(NC(=O)Nc3ccc(Cl)cc3)c2)nc2ncccn12	i	?	i	-23.5%
COc1ccc(Cn2c(C(=O)O)c(CNCCc3cc(OC)ccc3OC)c3ccc(C)cc32)cc1	i	106.0*	i	-36.6%
CC(C)c1ccc(NC(=O)C2(C)Cc3ccccc3C(=O)O2)cc1 (stereo not drawn)	i	78.6*	i	-4.7%
COc1ccc(S(=O)(=O)Cc2ccc(C(=O)NC3CCCCC3)o2)cc1	i	89.3*	i	-6.9%
N#C/C(=C\c1ccc(-c2cc(Cl)ccc2Cl)o1)C(=O)Nc1ccccc1C(=O)O	i	111.3*	i	-18.0%
COc1ccc(NC(=O)CCCN2C(=O)C(c3ccccc3)Oc3cccnc32)cc1OC (stereo not drawn)	i	76.2*	i	-5.7%
CC1(C)CC[C@]2(C(=O)O)CC[C@]3(C)C(=CCC4[C@@]5(C)CC[C@H](O[C@H]6O[C@H](C(=O)O)[C@@H](O)[C@H](O[C@@H]7O[C@H](CO)[C@H](O)[C@H](O)[C@H]7O)[C@H]6O)C(C)(C)C5CC[C@]43C)[C@@H]2C1 (stereo partly drawn)	·	·	·	3.7%[20.6 µM]
CC(C)c1ccc(NC(=O)Cn2nnc(C(=O)NCc3ccc4c(c3)OCO4)c2N)cc1	i	-7.7	i	-2.3%
O=C(O)C1=CC(=C(c2ccc(O)c(C(=O)O)c2)c2ccc(O)c(C(=O)O)c2)C=CC1=O	·	-14.8	·	15.8µM*
CC(=O)N1c2ccc(S(=O)(=O)NCC3CCC(C(=O)Nc4ccc(F)cc4)CC3)cc2CC1C (stereo not drawn)	i	68.0*	i	5.9%
CC(C)NCC(O)c1ccc2ccccc2c1 (stereo not drawn)	·	68.2*	i	-7.5%[53.3 µM]
CC(=O)c1cccc(NC(=O)C2CCN(c3nnc(-n4cccc4)s3)CC2)c1	i	?	i	4.1%
COc1cc(/C=C/C(=O)O)ccc1O[C@@H]1O[C@H](CO)[C@@H](O)[C@H](O)[C@H]1O[C@@H]1OC[C@](O)(CO)[C@H]1O	·	·	·	6.5%[53.3 µM]
SMILES	B2AR arrestin ag	GPR32 ag	GALC G270D up	FH mod
CCC1CCc2nc3sc(C(=O)Nc4cccc(F)c4)c(N)c3cc2C1 (stereo not drawn)	i	14.4	i	14.0%
Cn1cc(S(=O)(=O)c2ccc(Cl)cc2)c2cccc(N3CCNCC3)c21	·	·	·	20.6%
COc1ccc(Cn2c(C(=O)O)c(CNCc3cccs3)c3ccc(C)cc32)cc1	i	?	i	-12.3%
CCc1ccc(NS(=O)(=O)c2ccc(NC(=O)N3CCCC3)cc2)cc1	i	68.7*	i	-3.4%
O=C(NC1CCCCC1)c1c[nH]c2ccc(S(=O)(=O)Nc3ccccc3F)cc2c1=O	i	101.5*	i	?
CCOC(=O)c1cccc(NC(=O)c2cc3cc4ccc(C)cc4nc3s2)c1	i	0.7	i	8.1%
COc1cc2nc(Nc3cccc(C)c3)nc(N)c2cc1OC	i	10.0	i	-8.7%
O=S(=O)(c1ccccc1)n1nc(-c2ccccc2)nc1NCc1ccc(Cl)cc1	i	-4.5	i	-30.5%
Cc1ccc(Cl)cc1NC(=O)CSc1nc(C)c(C)c(C)c1C#N	i	115.2*	i	-1.0%
CCOC(=O)CCNc1cc(N2CCc3ccccc3CC2)nc(-c2cccnc2)n1	·	·	·	0.0%
Cc1ccc(-c2nc(-c3cc4cccc(OCc5ccc(F)cc5)c4oc3=O)no2)cc1	i	15.2	i	-0.4%
O=C1OC2(c3ccccc31)c1cc(Br)c(O)c(Br)c1Oc1c2cc(Br)c(O)c1Br	·	68.3*	i	?
CCc1c(C)nc2nc(-c3ccccc3)nn2c1NCc1ccc(C)cc1	i	72.2*	i	?
O=C(Nc1ccc2nc(SCc3ccccc3)sc2c1)c1ccccc1F	i	26.6	i	-1.9%
CCc1ccc(NS(=O)(=O)c2ccc3[nH]cc(C(=O)NCCc4ccccc4)c(=O)c3c2)cc1	i	-7.5	i	-10.6%
O=S(=O)(c1ccccc1)n1nc(-c2ccc(Cl)cc2)nc1NCc1ccc(F)cc1	i	71.6*	i	?
COCCCn1c(=N)c(C(=O)NC2CCCC2)cc2c(=O)n3cccc(C)c3nc21	i	-3.8	25.1µM*	2.3%
CC1(C)CC[C@]2(C(=O)O[C@@H]3O[C@H](CO[C@@H]4O[C@H](CO)[C@@H](O)[C@H](O)[C@H]4O)[C@@H](O)[C@H](O[C@@H]4O[C@H](CO)[C@@H](O)[C@H](O)[C@H]4O)[C@H]3O)CC[C@]3(C)C(=CCC4[C@@]5(C)CC[C@H](O[C@@H]6OC[C@@H](O)[C@H](O)[C@H]6O)[C@@](C)(C(=O)O)C5CC[C@]43C)[C@@H]2C1 (stereo partly drawn)	·	·	·	-2.2%[20.6 µM]
CCc1cccc(NC(=O)COc2cc(=O)n(CC)c3ccccc23)c1	i	11.2	i	-0.3%
Cc1ccc(NC(=O)Cn2c(=O)ccc3cc(S(=O)(=O)N4CCC(C)CC4)ccc32)cc1C	i	70.0*	i	2.7%
C=C1CCC2(OC1)OC1CC3C4CC=C5CC(O)CC(O[C@@H]6OC[C@H](OC(=O)C(O)C(C)CC)[C@H](O)[C@H]6O[C@@H]6O[C@@H](C)[C@H](O)[C@@H](O)[C@H]6O)C5(C)C4CCC3(C)C1C2C (stereo partly drawn)	·	·	·	4.8%[20.6 µM]
CC1CCc2c(sc(NC(=O)c3ccc(Cl)cc3Cl)c2C#N)C1 (stereo not drawn)	i	106.0*	i	-8.4%
